Assay results: the supplement of paper PMC10338343
± gives the standard deviation.

Tested on: EfPiwi piRISC loaded with L1MC piRNA (26 nt)
Test: pre-steady-state target cleavage rate (min^-1); auxiliary factor: 500 nM Ephydatia muelleri Gtsf1; guide: L1MC piRNA 5'p-UAACUAAAUACUAUGCAAGCUGUAGG; MIWI and MILI are mouse PIWI proteins and EfPiwi is from a freshwater sponge; tags in brackets are library labels; higher = faster piRNA-guided slicing of the target
Procedure: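 Cleave-'n-Seq: a library of target RNAs (target site in constant flanks) at […] was incubated with 1 nM active freshwater sponge Ephydatia fluviatilis Piwi piRISC (synthetic 5'-monophosphorylated piRNA guide) with or without 500 nM EmGtsf1 at 33 °C for 1 min to 16 h. Uncleaved targets were sequenced and the pooled three trials fitted to a burst-and-steady-state model to give the pre-steady-state cleavage rate (min^-1). Sequence is the target site only. Fits with R² ≤ 0 are excluded.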

Sequence	pre-steady-state target cleavage rate
UCCUGCUAGAGCUUGCAUUGUAUUUAGUUA	0.00751 ± 0.0022
UCCUGGAUGAGCUUGCAUAGUAUUUAGAUUA	0.00336 ± 0.002
UCCUCCUACAGCAAGCAUAGUAUUUAGUAA	0.00371 ± 0.0026
UCCUGGUCCAGCUUGCAUAGUAUUUAGUUA	0.0262 ± 0.007
UCCUGCUAGAGCUUGCAUAGUAUUUUGUUA	0.00421 ± 0.0016
UCCUGCUACAGCUUGCAUAGUAUUUAGUCUA	0.00636 ± 0.0024
UCCUGGUACAGCUUGCUUAGUAUUUAGUAA	0.00376 ± 0.0023
UCCUGGAACAGCAUGCAUAGUAUUUUGUUA	0.00267 ± 0.0022
UCCUGGAAGAGCUUGCAUAGUAUUAAGUUA	0.00519 ± 0.0018
UCCUGGAACAGCUUGCAUAGGUAUUUAGUUA	0.00262 ± 0.0026
UCCUGCUACAGGCUUGCAUAGUAUUUAGUUA	0.00977 ± 0.0027
UCCUGCUACAGUCUUGCAUAGUAUUUAGUUA	0.00684 ± 0.0025
UCCUCCUACAGCUUCGAUAGUAUUUAGUUA	0.0137 ± 0.0042
UCCUGGAUCUGCAUGCAUAGUAUUUAGUUA	0.0798 ± 0.021
UCCUGCUAGAGCUUCCAUAGUAUUUAGUUA	0.00239 ± 0.0017
UCCUGCUACAGCUUGCAUAGUAUUUACUUA	0.00356 ± 0.0027
UCCUGGAUCAGCUUGCAUAGUAGUUUAGUUA	0.0107 ± 0.0033
UCCUGGAACAGGAUGCAUAGUAUUUAGAAA	0.00257 ± 0.0016
UCCUGGUACAGCUAGGAUAGUAUUUAGUUA	0.00331 ± 0.0017
UCCUCCUACAGCUUGGAUAGUAUUUAGUUA	0.057 ± 0.012

Sequence	pre-steady-state target cleavage rate
UCCUGGAUGUGCUUGACAUAGUAUUUAGUUA	0.0797 ± 0.03
UCCUCCUUCAGCUUGCUUAGUAUUUAGUUA	0.0651 ± 0.022
UCCUGGAACAGCUAUGCAUAGUAUUUAGUUA	0.0102 ± 0.0029
UCCUCCUAACAGCUUGCAUAGUAUUUAGUUA	0.0133 ± 0.0051
UCCUCCUUCAGCUUGCAUUGUAUUUAGUUA	0.0307 ± 0.0077
UCCUGGAUCAGCUUGGAUAGUAUUUUGUUA	0.00346 ± 0.0027
UCCUCCUACAGCUUGCAUAGUAUUCUAGUUA	0.00344 ± 0.0019
UCCUGCUACAGCUUGCAUAGUUAAUAGUUA	0.00347 ± 0.0032
UCCUGCUAUAGCUUGCAUAGUAUUUAGUUA	0.014 ± 0.0046
UCCUGGAUGUCCUUGCAUAGUAUUUAGAUA	0.00461 ± 0.0029
UCCUGGAACAGCUAGCAUAGUAUUUUGUUA	0.00465 ± 0.003
UCCUGGUACAGCUUGGCAUAGUAUUUAGUUA	0.05 ± 0.016
UCCUGGAACAGGAUGCAUAGUAUUUACAAA	0.00226 ± 0.0018
UCCUGCUAGAGCUUGCAUAGUAUUUUCAAA	0.00315 ± 0.0025
UCCUGGAACAGCUUGGAUAGUAUUUUGUUA	0.00249 ± 0.0021
UCCUGCUACAGCUUGCAUAGAAUUUAGUAA	0.00358 ± 0.0016
UCCUGCUACAGCUUGCAUAGGAUUUAGUUA	0.00356 ± 0.001
UCCUGGUACAUGCUUGCAUAGUAUUUAGUUA	0.0077 ± 0.0034
UCCUGGUACAGCUUGCAAAGUAUUUUCAAA	0.00424 ± 0.0036
UCCUGGUUCAGCUUGCAUAGUAUUUUGUUA	0.00528 ± 0.0032
